# Data taken from ChEMBL document CHEMBL1961873, “Compounds: GSK PKIS; Assays: Nanosyn kinase panel” (2012).
# Legend:
# [1] = tested on: Epidermal growth factor receptor (Homo sapiens), P00533 [T790M]; settings: at 1 µM
# [2] = tested on: Epidermal growth factor receptor (Homo sapiens), P00533 [L858R,T790M]; settings: at 0.1 µM
# [3] = tested on: Epidermal growth factor receptor (Homo sapiens), P00533 [L858R,T790M]; settings: at 1 µM
# [4] = target: Ephrin type-A receptor 2 (Homo sapiens) (UniProt P29317); settings: at 0.1 µM
# [5] = target: Ephrin type-A receptor 2 (Homo sapiens) (UniProt P29317); settings: at 1 µM
# [6] = target: T1, Ephrin type-A receptor 3 (Homo sapiens) (UniProt P29320); settings: at 0.1 µM
# T1 sequence (whole entry): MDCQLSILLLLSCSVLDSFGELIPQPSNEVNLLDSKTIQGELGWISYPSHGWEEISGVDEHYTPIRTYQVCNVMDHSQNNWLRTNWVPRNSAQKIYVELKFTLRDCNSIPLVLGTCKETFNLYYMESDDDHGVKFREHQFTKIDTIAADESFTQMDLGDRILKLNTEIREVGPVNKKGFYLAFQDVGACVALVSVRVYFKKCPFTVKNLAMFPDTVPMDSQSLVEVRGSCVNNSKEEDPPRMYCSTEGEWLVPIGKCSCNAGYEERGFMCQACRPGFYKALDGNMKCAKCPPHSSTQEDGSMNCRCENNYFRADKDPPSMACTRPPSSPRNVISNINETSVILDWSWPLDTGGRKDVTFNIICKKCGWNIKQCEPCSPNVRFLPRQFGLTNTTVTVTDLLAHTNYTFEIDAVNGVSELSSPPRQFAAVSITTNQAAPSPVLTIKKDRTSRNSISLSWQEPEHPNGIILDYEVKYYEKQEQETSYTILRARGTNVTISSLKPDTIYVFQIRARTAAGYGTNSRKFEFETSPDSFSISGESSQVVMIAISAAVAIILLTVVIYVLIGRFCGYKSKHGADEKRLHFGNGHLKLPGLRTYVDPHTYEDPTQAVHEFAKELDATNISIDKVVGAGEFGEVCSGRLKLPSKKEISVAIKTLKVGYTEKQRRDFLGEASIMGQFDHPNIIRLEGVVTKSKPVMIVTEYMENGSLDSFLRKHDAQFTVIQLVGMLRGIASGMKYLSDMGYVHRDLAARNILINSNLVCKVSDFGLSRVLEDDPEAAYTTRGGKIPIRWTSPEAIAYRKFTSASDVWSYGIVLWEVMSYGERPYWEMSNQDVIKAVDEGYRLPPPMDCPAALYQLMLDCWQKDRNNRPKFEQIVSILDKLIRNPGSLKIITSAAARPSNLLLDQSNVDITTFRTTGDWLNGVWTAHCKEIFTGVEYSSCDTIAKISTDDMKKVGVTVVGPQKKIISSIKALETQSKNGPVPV
# [7] = target: T1, Ephrin type-A receptor 3 (Homo sapiens); settings: at 1 µM
# [8] = target: Ephrin type-A receptor 4 (Homo sapiens) (UniProt P54764); settings: at 0.1 µM
# [9] = target: Ephrin type-A receptor 4 (Homo sapiens) (UniProt P54764); settings: at 1 µM
# [10] = target: T2, Ephrin type-B receptor 2 (Homo sapiens) (UniProt P29323); settings: at 0.1 µM
# T2 sequence (whole entry): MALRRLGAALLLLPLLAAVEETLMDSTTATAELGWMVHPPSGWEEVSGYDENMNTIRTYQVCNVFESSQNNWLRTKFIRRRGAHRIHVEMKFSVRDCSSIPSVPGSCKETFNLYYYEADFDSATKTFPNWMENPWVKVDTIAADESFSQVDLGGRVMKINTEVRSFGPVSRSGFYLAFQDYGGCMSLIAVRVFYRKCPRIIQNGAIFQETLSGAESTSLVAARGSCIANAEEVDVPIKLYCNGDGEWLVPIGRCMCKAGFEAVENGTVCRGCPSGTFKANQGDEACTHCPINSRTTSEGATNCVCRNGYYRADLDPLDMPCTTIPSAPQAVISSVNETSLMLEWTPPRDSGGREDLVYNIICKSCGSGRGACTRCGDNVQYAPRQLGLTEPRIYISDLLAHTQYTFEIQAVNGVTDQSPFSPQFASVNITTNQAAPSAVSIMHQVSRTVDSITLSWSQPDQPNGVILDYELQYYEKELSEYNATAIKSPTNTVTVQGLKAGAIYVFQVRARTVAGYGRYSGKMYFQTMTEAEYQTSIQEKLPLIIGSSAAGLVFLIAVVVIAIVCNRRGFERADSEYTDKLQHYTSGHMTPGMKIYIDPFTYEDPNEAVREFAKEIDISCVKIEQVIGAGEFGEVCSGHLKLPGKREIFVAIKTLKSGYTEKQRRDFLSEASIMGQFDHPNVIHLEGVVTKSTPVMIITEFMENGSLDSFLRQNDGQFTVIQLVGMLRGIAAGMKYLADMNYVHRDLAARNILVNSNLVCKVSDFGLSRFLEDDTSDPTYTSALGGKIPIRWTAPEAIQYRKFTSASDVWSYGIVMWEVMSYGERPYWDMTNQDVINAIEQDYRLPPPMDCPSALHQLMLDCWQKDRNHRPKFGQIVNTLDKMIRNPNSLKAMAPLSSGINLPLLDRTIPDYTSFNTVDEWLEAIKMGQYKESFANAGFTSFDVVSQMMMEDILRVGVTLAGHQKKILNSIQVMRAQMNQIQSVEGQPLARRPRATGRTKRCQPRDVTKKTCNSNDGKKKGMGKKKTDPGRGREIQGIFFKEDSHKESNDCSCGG
# [11] = target: T2, Ephrin type-B receptor 2 (Homo sapiens); settings: at 1 µM
# [12] = target: T3, Ephrin type-B receptor 3 (Homo sapiens) (UniProt P54753); settings: at 0.1 µM
# T3 sequence (whole entry): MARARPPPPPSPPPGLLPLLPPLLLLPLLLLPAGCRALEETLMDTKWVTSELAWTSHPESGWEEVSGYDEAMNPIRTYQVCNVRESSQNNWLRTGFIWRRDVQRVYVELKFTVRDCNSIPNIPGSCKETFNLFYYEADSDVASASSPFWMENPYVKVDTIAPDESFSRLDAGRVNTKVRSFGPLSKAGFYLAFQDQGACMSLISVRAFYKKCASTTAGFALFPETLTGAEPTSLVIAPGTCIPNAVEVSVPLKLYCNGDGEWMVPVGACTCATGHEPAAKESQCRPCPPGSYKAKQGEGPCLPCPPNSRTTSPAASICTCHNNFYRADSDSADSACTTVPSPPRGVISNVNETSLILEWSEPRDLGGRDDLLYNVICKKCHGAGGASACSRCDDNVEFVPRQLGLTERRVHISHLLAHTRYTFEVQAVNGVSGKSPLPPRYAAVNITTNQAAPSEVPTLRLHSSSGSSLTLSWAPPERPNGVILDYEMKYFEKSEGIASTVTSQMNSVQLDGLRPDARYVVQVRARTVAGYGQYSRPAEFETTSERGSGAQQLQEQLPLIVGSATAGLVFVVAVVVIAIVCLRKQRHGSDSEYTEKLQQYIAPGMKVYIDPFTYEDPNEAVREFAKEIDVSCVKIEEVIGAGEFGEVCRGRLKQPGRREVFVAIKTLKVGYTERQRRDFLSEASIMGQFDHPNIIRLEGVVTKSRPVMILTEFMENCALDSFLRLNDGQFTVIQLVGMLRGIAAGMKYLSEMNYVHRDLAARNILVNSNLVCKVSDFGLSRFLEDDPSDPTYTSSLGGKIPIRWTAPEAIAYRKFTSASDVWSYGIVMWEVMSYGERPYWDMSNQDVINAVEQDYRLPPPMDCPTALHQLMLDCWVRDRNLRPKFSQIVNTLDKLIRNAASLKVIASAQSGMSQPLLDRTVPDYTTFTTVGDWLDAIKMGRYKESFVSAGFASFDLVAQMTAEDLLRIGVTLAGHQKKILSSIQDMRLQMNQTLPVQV
# [13] = target: T3, Ephrin type-B receptor 3 (Homo sapiens); settings: at 1 µM
# [14] = target: T4, Ephrin type-B receptor 4 (Homo sapiens) (UniProt P54760); settings: at 0.1 µM
# T4 sequence (whole entry): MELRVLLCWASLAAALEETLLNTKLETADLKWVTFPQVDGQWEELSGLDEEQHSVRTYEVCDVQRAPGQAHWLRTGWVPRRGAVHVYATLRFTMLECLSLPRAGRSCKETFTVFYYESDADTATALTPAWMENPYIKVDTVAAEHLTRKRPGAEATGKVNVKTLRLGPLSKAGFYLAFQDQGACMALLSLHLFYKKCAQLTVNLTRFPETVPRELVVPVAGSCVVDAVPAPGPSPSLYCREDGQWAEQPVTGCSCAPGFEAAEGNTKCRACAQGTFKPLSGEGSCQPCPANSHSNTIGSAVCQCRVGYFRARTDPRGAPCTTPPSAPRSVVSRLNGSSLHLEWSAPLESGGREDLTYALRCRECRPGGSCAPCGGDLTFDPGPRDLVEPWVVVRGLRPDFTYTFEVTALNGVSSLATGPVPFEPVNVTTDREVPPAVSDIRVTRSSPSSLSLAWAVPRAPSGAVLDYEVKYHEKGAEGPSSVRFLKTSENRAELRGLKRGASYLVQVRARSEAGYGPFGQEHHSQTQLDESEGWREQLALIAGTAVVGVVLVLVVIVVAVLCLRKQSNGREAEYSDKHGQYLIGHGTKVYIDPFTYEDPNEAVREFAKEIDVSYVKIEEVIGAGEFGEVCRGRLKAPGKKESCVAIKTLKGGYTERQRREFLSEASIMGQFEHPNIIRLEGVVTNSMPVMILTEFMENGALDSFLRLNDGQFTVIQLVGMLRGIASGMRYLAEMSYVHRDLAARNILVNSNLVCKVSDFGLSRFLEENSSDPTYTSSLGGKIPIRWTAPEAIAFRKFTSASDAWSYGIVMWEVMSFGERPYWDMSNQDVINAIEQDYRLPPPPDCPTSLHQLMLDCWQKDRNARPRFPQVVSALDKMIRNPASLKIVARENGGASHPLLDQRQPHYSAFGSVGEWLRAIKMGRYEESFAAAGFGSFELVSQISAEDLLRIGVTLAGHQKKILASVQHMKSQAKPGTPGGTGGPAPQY
# [15] = target: T4, Ephrin type-B receptor 4 (Homo sapiens); settings: at 1 µM
# [16] = target: Receptor tyrosine-protein kinase erbB-2 (Homo sapiens) (UniProt P04626); settings: at 0.1 µM
# [17] = target: Receptor tyrosine-protein kinase erbB-2 (Homo sapiens) (UniProt P04626); settings: at 1 µM
# [18] = target: Receptor tyrosine-protein kinase erbB-4 (Homo sapiens) (UniProt Q15303); settings: at 0.1 µM
# [19] = target: Receptor tyrosine-protein kinase erbB-4 (Homo sapiens) (UniProt Q15303); settings: at 1 µM
# [20] = target: Tyrosine-protein kinase Fer (Homo sapiens) (UniProt P16591); settings: at 0.1 µM;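 also: reported figures are averaged percent inhibition of FER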
# Tyrosine-protein kinase Fer (Homo sapiens), sequence (P16591 whole entry, looked up): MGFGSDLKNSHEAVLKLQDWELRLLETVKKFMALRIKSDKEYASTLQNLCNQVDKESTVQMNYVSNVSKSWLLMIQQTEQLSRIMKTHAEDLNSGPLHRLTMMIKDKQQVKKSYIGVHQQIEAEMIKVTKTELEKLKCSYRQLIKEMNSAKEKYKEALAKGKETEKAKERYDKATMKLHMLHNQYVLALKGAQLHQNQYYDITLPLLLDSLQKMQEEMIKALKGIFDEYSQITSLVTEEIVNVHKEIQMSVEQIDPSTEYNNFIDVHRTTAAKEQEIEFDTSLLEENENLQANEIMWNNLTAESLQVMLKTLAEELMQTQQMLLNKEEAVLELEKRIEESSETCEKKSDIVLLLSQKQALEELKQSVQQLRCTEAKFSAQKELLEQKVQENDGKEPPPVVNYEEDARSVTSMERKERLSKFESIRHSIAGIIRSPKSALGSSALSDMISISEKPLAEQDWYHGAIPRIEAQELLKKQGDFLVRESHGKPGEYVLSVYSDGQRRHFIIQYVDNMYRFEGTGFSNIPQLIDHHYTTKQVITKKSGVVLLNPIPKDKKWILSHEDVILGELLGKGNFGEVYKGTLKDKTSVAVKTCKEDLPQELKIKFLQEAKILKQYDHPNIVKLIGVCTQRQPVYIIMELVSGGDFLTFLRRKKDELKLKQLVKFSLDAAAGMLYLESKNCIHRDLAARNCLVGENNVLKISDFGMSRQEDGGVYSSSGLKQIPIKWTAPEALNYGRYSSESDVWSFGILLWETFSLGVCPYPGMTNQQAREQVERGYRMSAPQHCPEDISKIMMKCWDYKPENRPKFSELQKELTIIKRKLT
# Ephrin type-A receptor 4 (Homo sapiens), sequence (P54764 whole entry): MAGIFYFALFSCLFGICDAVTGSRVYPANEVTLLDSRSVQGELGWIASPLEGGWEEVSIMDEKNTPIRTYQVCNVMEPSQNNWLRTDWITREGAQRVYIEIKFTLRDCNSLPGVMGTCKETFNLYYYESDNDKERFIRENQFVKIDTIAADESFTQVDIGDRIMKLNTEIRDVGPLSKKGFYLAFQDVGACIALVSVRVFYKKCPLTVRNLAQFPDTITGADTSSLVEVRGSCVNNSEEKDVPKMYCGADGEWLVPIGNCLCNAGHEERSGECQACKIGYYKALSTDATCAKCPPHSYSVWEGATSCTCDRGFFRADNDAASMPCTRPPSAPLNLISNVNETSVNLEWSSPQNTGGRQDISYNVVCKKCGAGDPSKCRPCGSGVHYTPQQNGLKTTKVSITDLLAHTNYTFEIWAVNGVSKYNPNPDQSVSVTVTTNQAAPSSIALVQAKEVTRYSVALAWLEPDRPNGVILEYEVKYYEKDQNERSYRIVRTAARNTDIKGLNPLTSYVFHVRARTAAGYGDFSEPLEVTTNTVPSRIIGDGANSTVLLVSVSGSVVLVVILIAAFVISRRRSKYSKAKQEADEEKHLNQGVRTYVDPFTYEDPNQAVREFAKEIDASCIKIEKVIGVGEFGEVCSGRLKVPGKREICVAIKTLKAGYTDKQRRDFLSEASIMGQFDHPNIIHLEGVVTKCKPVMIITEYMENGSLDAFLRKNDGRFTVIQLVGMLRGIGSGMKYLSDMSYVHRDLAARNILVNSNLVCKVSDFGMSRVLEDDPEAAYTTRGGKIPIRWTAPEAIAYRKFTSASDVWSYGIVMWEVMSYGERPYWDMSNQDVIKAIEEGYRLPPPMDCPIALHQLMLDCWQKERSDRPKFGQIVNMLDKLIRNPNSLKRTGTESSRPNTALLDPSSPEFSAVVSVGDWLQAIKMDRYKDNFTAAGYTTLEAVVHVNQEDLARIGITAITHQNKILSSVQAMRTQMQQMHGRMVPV
# Epidermal growth factor receptor (Homo sapiens), P00533 [L858R,T790M], sequence (P00533 whole entry T790M/L858R, looked up): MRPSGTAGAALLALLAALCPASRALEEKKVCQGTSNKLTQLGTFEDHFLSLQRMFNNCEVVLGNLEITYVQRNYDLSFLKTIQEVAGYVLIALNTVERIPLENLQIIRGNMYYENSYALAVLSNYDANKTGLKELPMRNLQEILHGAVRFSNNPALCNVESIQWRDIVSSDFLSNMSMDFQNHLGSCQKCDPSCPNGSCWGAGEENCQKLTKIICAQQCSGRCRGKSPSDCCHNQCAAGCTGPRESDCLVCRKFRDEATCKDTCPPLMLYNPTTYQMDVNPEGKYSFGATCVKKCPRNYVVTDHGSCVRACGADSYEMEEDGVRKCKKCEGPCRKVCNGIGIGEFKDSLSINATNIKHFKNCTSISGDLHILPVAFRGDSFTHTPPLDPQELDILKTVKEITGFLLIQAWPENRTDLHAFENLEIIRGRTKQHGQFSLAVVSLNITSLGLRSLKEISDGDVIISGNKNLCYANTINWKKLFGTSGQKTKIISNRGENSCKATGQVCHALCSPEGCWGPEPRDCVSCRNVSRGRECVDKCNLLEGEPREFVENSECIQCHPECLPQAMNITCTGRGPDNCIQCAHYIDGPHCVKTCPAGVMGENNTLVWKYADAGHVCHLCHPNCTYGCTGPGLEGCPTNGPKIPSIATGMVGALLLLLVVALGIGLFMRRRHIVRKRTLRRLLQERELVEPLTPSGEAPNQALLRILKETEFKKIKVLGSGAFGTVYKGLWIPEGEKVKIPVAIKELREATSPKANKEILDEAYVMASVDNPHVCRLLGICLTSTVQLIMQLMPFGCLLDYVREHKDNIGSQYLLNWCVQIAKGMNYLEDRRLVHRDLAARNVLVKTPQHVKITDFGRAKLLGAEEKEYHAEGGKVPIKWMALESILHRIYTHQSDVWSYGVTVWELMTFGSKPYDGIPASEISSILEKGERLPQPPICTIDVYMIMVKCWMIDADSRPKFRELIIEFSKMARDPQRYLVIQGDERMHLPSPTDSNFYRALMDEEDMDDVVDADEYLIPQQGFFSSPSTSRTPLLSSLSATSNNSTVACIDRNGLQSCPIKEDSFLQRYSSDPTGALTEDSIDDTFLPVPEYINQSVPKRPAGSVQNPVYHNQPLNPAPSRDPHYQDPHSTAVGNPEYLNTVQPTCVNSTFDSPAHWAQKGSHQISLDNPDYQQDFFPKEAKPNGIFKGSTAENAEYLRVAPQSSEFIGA
# Epidermal growth factor receptor (Homo sapiens), P00533 [T790M], sequence (P00533 whole entry T790M): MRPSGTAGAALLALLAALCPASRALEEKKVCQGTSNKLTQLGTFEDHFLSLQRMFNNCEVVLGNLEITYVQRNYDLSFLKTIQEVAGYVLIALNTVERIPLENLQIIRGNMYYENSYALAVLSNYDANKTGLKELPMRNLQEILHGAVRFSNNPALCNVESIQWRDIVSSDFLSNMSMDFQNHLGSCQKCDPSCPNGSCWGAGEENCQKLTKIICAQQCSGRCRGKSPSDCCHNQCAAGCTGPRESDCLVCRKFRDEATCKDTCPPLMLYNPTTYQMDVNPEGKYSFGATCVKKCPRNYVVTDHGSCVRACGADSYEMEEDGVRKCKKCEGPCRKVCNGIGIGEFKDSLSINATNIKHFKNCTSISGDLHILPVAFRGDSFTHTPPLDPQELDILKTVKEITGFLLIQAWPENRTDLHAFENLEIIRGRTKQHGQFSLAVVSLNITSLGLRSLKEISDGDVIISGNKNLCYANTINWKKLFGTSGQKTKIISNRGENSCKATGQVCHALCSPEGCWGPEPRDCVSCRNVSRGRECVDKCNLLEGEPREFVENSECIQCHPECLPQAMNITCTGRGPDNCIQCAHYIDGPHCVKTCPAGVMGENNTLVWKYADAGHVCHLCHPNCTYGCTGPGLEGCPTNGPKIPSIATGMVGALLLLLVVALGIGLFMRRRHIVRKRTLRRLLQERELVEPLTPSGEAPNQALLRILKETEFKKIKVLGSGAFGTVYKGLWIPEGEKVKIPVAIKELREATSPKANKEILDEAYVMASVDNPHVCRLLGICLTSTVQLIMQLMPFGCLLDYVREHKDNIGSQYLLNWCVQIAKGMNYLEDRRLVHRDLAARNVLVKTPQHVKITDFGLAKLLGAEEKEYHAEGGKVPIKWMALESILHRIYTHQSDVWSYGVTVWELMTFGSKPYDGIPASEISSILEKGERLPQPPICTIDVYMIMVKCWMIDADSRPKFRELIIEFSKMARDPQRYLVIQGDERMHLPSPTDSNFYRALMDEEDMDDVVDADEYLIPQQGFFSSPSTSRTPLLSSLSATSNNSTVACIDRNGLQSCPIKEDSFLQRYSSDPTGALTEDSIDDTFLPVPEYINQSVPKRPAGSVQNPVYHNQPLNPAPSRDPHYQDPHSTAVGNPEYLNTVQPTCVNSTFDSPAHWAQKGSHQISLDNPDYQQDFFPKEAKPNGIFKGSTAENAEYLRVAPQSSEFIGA
SMILES,inhibition [1],inhibition [2],inhibition [3],inhibition [4],inhibition [5],inhibition [6],inhibition [7],inhibition [8],inhibition [9],inhibition [10],inhibition [11],inhibition [12],inhibition [13],inhibition [14],inhibition [15],inhibition [16],inhibition [17],inhibition [18],inhibition [19],inhibition [20]
O=C(Nc1n[nH]c2cc(-c3ccccc3)ccc12)C1CC1,4.64%,2.81%,3.37%,1.75%,3.8%,5.17%,6.3%,6.13%,18.9%,6.68%,17.1%,2.9%,2.89%,2.92%,4.63%,4.46%,1.33%,13.8%,15.8%,6.13%
COC(=O)Nc1nc2ccc(Sc3ccc(NC(=O)Nc4cc(C(F)(F)F)ccc4F)cc3)cc2[nH]1,0.47%,4.21%,1.97%,25.8%,89.6%,9.91%,34.5%,49.5%,81.6%,43.4%,79.9%,3.25%,11.3%,6.3%,57.2%,0.24%,1.41%,1.95%,–,1.93%
CN(C)CCCNc1nccc(-c2c(-c3ccc(F)cc3)nn3cc(C(F)(F)F)ccc23)n1,-0.54%,0.09%,1.55%,-2.91%,-2.04%,0.03%,1.47%,7%,9%,8.88%,19.7%,0.41%,-0.85%,-2.73%,0.9%,0.46%,-1.57%,0.88%,-0.51%,1.94%
CCc1ccc(Oc2nccc(-c3c(-c4ccc(F)cc4)ncn3C3CCNCC3)n2)cc1,4.64%,0.15%,8.07%,0.72%,-0.17%,4.68%,4.67%,9.41%,10.6%,4.76%,9.06%,4.55%,4.56%,1.97%,3.15%,1.55%,7.71%,7.62%,11.6%,-1.66%
NS(=O)(=O)c1ccc(Nc2cc(-c3ccc(O)c(F)c3)n[nH]2)cc1,-0.95%,-2.9%,-4.28%,-1.33%,-1.33%,-4.5%,-0.8%,-6.46%,-5.56%,-3.09%,-1.29%,-8.08%,-5.11%,-0.68%,-0.49%,-5.39%,-4.29%,–,-6.22%,5.83%
COc1cc2ncn(-c3cc(OCc4ccccc4C(F)(F)F)c(C(C)=O)s3)c2cc1OC,0.97%,-1.84%,0.68%,1.98%,2.23%,1.78%,4.66%,5.55%,10.6%,5.43%,9%,3.62%,3.29%,0.64%,3.47%,3.47%,4.43%,6.91%,9.68%,2.43%
COc1cc(Nc2ncc3c(C)nc(-c4cccc(C(F)(F)F)c4)n3n2)cc(OC)c1OC,5.56%,-1.07%,5.23%,4.32%,17.5%,6.02%,10.7%,22.4%,56.1%,17.1%,57.1%,6.46%,3.53%,5.85%,31.1%,0.82%,3.68%,5.34%,8.32%,3.27%
